Source: the supplement of paper PMC6555819

Test system: PPARg:RXRa 90nM:30nM, anti-RXR (NR concentration 90 nM, RXRa partner concentration 30 nM)
Experiment: PBM binding z-score (relative to random genomic background probes); higher = stronger binding; sequences stand for … in GC…GCGATTGACAGCGTAGAATGAAGG
Method in brief: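 Binding z-scores take random background probes as their reference. They come from custom Agilent 4×180K protein-binding microarrays incubated 1 h with ligand-free nuclear receptor dimers, with antibodies against each partner (one per run) detecting binding. Scanned fluorescence was regression-normalized.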

Sequence	PBM binding z-score
CGAACTAGGTCAGAACAGGACAGTGAAGGATGAT	3.44
TCTTGTAGATCAAAGGTTATGAAAGCCGAAGCCT	8.56
CGTCCAAGGTCATAGGAGGTCCGTGAAGACAGAT	3.67
TCGCGTAGGTTAGTCGGGGCATTCAGCCAACATA	0.992
ATCTCTAAGTAAGACTCAGTTCAGTGAAGAACGC	0.392
CCTACGGGGCCATCAGGTCATTGATATCAACGTT	0.958
ACTAGCAGGCCCAGGGTCACTCAAGATTAGTCCG	1.68
AGTCAAAGTTCACTAGGTAACGTACGATTCAGCT	5.98
TATACAGGGTCAAAGGCCAGAGGACGAATGTCGA	7.21
CCTATTAGTTGACCATAAGGGCAACAGAAGCTCG	0.284
GTACCAAGGTGAATAGGTCTTTGATGAGTAGGCG	0.823
AGAATGAGGTTATACGTAGATAAGGGAAGAAAGT	1.67
CGTCCAAGGTCAAGGTTAGTGAAAGAGACTCGAA	4.2
CGTCCAATGTCAGAGAGGTCAGTGAATGCCGAGT	1.18
CCTAGCAGGCCAGGCTCACTCAAGCATTTCGCTT	-0.853
CAAACTAGGTCACGAAAGGACAAAGTCGAATGAC	7.48
TCTTGTAGATCAAGAAGGTTAAGAAAGCCTGAGT	2.31
GGAACGAGGGCATTCGAGTTAATAGCATGGCGAT	1.09
CTACCAAGGTGAACAAGGCCGTTGATTACTATTC	0.152
TCTGCAAGGTCAGTTGGTCAGCTAACGAGCTGCC	1.72

Sequence	PBM binding z-score
GCTAGAAGGCCATTTGGGTCACTCAATGACGGGC	-0.245
CGTCAAAGTGCAACTAAGGTAACGTAAAGCACGC	0.977
TCATATAGGTAAATGCTTGGTGAAAGTCCGATCT	2.72
TTACCAAGGTGAAACGTCGTTGATGCACGCCTTG	2.15
CGTCCAAGGTCATAGGAGGGCAGTGAAGACAGAT	3.99
CCTAGCAGGCCAGGGTAACTCAAGCATTTCGCTT	-0.605
CATGCAGGGTCAGCTAGGCCAGAGTAGGGACGGC	1.84
TCATATAGGTAGATGCTAGGTGAAAGTCCGATCT	2.7
GCTTGTTGATCAAGGTTAAGAAAGACTAAGCTAA	0.472
GCTAGCAGGCCATATGGGTCACTCAATGACGGGC	0.766
CGTCAAAGTTAAACTAAGGTAACGTAAAGCACGC	0.292
CCTGCTAGGTCATGGTCAACTAATCTACAGTATG	1.92
CAAACTAGGTCAAAGGTGAAAGTCGAGCCAACCA	13.5
ATCTCTAGGTAACCAAGTTCATTGAATGCCGAAC	0.937
TCTTGTTGGTCAAAGGTCACACACTCGAAATGCG	10
ATCTCTAGGTAATCAAGTTCAGTGAATGCCGAAC	1.19
TCGAGTAGGTTACCAATGGGGCATTGAGCTTTCT	1.16
CGAACTAGGTCAGAACAGGACAGTAAAGGATGAT	3.65
ATACCAAGGTGATCGTGAGCTCGTTGATACTAAC	-0.0822
GCTAGCAGGCCACTTGGGTCACTCAATGACGGGC	-0.355
